In PubChem BioAssay AID1159580 (chemical genetic matrix, 2015):
Several values for one entry are separate records, joined by “and”; a condition that tells them apart may be missing. Equal entries are not always repeated. Screen size: about 5,500 compounds; about 2,000 (36%) were called active. Roughly 18% stayed inconclusive and do not appear here. No stated cut-off is given here; in the data, active means normalized growth mostly below about 0.91 (no sharp cut-off); inconclusive means no clear call, values can overlap the other calls; inactive means mostly above about 0.92. The list shows a part of the results.

Assay: chemical genetic growth profiling, strain panel (AID 1159580);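 further: tested at 20 µM; growth read once vehicle control cultures reached saturation at 30 °C; 1 = growth at the plate median or of vehicle wells; lower values mean less growth of the strain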
Conditions: growth OD

Measured: normalized growth

C/C=C(/C)C(=O)O[C@H]1CC[C@@]2(C)[C@@H]3CC[C@H]4[C@]5(O)C[C@H](O)[C@@]6(O)[C@@H](CN7C[C@@H](C)CC[C@H]7[C@@]6(C)O)[C@]5(O)C[C@@]42O[C@]13O
inactive: S. cerevisiae deletion strains, locus YBR021W, strain FUR4, active compounds read low 1 | S. cerevisiae deletion strains, locus YBR229C, strain ROT2, active compounds read low 1.01 | S. cerevisiae deletion strains, locus YCL029C, strain bik1, active compounds read low 0.988 | S. cerevisiae deletion strains, locus YDL035C, strain GPR1, active compounds read low 0.991 | S. cerevisiae deletion strains, locus YDL074C, strain BRE1, active compounds read low 0.981 | S. cerevisiae deletion strains, locus YDL101C, strain DUN1, active compounds read low 1.02 | S. cerevisiae deletion strains, locus YDL185W, strain tfp1, active compounds read low 0.966 | S. cerevisiae deletion strains, locus YDL192W, strain arf1, active compounds read low 0.966 | S. cerevisiae deletion strains, locus YDR101C, strain arx1, active compounds read low 0.981 | S. cerevisiae deletion strains, locus YDR162C, strain NBP2, active compounds read low 1.05 | S. cerevisiae deletion strains, locus YDR318W, strain mcm21, active compounds read low 0.987 | S. cerevisiae deletion strains, locus YDR388W, active compounds read low 0.98 | S. cerevisiae deletion strains, locus YDR502C, strain sam2, active compounds read low 0.988 | S. cerevisiae deletion strains, locus YEL061C, strain CIN8, active compounds read low 1 | S. cerevisiae deletion strains, locus YER110C, active compounds read low 0.964 | S. cerevisiae deletion strains, locus YER155C, strain BEM2, active compounds read low 1 | S. cerevisiae deletion strains, locus YER167W, strain BCK2, active compounds read low 0.995 | S. cerevisiae deletion strains, locus YGL078C, strain dbp3, active compounds read low 0.993 | S. cerevisiae deletion strains, locus YGL086W, strain mad1, active compounds read low 0.975 | S. cerevisiae deletion strains, locus YGL248W, strain PDE1, active compounds read low 1.03 | S. cerevisiae deletion strains, locus YGR078C, strain PAC10, active compounds read low 1.05 | S. cerevisiae deletion strains, locus YGR135W, strain pre9, active compounds read low 0.993 | S. cerevisiae deletion strains, locus YGR252W, strain gcn5, active compounds read low 1.11 | S. cerevisiae deletion strains, locus YHR030C, strain SLT2, active compounds read low 0.988 and 0.996 | S. cerevisiae deletion strains, locus YHR079C, strain IRE1 (second series), active compounds read low 0.969 | S. cerevisiae deletion strains, locus YHR079C, strain IRE1, active compounds read low 0.969 | S. cerevisiae deletion strains, locus YHR094C, strain hxt1, active compounds read low 0.981 | S. cerevisiae deletion strains, locus YHR129C, strain ARP1, active compounds read low 0.996 | S. cerevisiae deletion strains, locus YHR200W, strain rpn10, active compounds read low 0.964 | S. cerevisiae deletion strains, locus YIL066C, strain RNR3, active compounds read low 1.01 | S. cerevisiae deletion strains, locus YIL073C, strain SPO22, active compounds read low 0.949 | S. cerevisiae deletion strains, locus YIL125W, strain kgd1, active compounds read low 1 | S. cerevisiae deletion strains, locus YIR030C, strain dcg1, active compounds read low 0.977 | S. cerevisiae deletion strains, locus YJL095W, strain BCK1, active compounds read low 1.05 and 0.999 | S. cerevisiae deletion strains, locus YJL134W, strain LCB3, active compounds read low 0.996 | S. cerevisiae deletion strains, locus YJL168C, strain set2, active compounds read low 0.982 | S. cerevisiae deletion strains, locus YJL187C, strain SWE1 (second series), active compounds read low 1.07 | S. cerevisiae deletion strains, locus YJR043C, strain POL32, active compounds read low 1.02 | S. cerevisiae deletion strains, locus YJR066W, strain TOR1, active compounds read low 0.928 | S. cerevisiae deletion strains, locus YKL009W, strain mrt4, active compounds read low 0.948 | S. cerevisiae deletion strains, locus YKL068W, active compounds read low 0.987 | S. cerevisiae deletion strains, locus YKL085W, strain MDH1 (second series), active compounds read low 0.979 | S. cerevisiae deletion strains, locus YKL085W, strain MDH1, active compounds read low 0.979 | S. cerevisiae deletion strains, locus YKR001C, strain vps1, active compounds read low 0.965 | S. cerevisiae deletion strains, locus YLR039C, strain RIC1, active compounds read low 0.908 | S. cerevisiae deletion strains, locus YLR058C, strain SHM2, active compounds read low 1.01 | S. cerevisiae deletion strains, locus YLR102C, strain apc9, active compounds read low 0.975 | S. cerevisiae deletion strains, locus YLR113W, strain HOG1, active compounds read low 0.995 | S. cerevisiae deletion strains, locus YLR262C, strain YPT6, active compounds read low 0.934 | S. cerevisiae deletion strains, locus YLR268W, strain sec22, active compounds read low 0.97 | S. cerevisiae deletion strains, locus YLR330W, strain CHS5, active compounds read low 0.986 | S. cerevisiae deletion strains, locus YLR342W, strain FKS1 (second series), active compounds read low 1.05 | S. cerevisiae deletion strains, locus YLR371W, strain rom2, active compounds read low 0.982 | S. cerevisiae deletion strains, locus YLR418C, strain cdc73, active compounds read low 0.988 | S. cerevisiae deletion strains, locus YML016C, strain PPZ1, active compounds read low 1 | S. cerevisiae deletion strains, locus YML032C, strain rad52, active compounds read low 1 | S. cerevisiae deletion strains, locus YML124C, strain tub3, active compounds read low 0.984 | S. cerevisiae deletion strains, locus YMR078C, strain ctf18, active compounds read low 0.958 | S. cerevisiae deletion strains, locus YMR223W, strain ubp8, active compounds read low 1 | S. cerevisiae deletion strains, locus YMR263W, strain SAP30, active compounds read low 1.01 | S. cerevisiae deletion strains, locus YMR307W, strain GAS1, active compounds read low 1.15 | S. cerevisiae deletion strains, locus YNL067W, strain RPL9B, active compounds read low 1.03 | S. cerevisiae deletion strains, locus YNL183C, strain NPR1, active compounds read low 0.974 | S. cerevisiae deletion strains, locus YNL233W, strain BNI4, active compounds read low 1.03 | S. cerevisiae deletion strains, locus YNL250W, strain rad50, active compounds read low 0.962 | S. cerevisiae deletion strains, locus YNL271C, strain bni1, active compounds read low 0.994 | S. cerevisiae deletion strains, locus YNL298W, strain CLA4, active compounds read low 0.993 | S. cerevisiae deletion strains, locus YNL307C, strain MCK1, active compounds read low 0.995 | S. cerevisiae deletion strains, locus YNR052C, strain pop2, active compounds read low 1.01 | S. cerevisiae deletion strains, locus YOL012C, strain htz1 0.767 | S. cerevisiae deletion strains, locus YOL147C, strain pex11, active compounds read low 0.991 | S. cerevisiae deletion strains, locus YOR061W, strain CKA2, active compounds read low 1 | S. cerevisiae deletion strains, locus YOR069W, strain VPS5, active compounds read low 0.997 | S. cerevisiae deletion strains, locus YOR136W, strain idh2, active compounds read low 0.981 | S. cerevisiae deletion strains, locus YOR144C, strain elg1, active compounds read low 1.01 | S. cerevisiae deletion strains, locus YOR184W, strain ser1, active compounds read low 0.993 | S. cerevisiae deletion strains, locus YOR231W, strain MKK1, active compounds read low 1.01 | S. cerevisiae deletion strains, locus YOR316C, strain cot1, active compounds read low 0.98 | S. cerevisiae deletion strains, locus YPL256C, strain CLN2, active compounds read low 0.983 | S. cerevisiae deletion strains, locus YPR119W, strain clb2, active compounds read low 0.963 | S. cerevisiae deletion strains, locus YPR141C, strain kar3, active compounds read low 0.981 | S. cerevisiae deletion strains, locus YPR163C, strain tif3, active compounds read low 0.977 | S. cerevisiae deletion strains, locus YPR167C, strain met16, active compounds read low 0.957 | S. cerevisiae deletion strains, strain wtn01, active compounds read low 0.977 | S. cerevisiae strains, strain wild type, active compounds read low 1.01
